Source: PubChem BioAssay (several laboratories)
This is a sample that favours compounds with a hit; in the whole collection about 2.1% have one here.
IEC-6 cytotox: cytotoxicity in IEC-6 intestinal epithelial cells, primary screen, cytotoxicity control for KLF5 inhibitor project, cell-based, luminescence; IEC-6 cytotoxicity, luminescence viability; inhibition, % at 5 µM; 0.78% of 290,000 active;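 note: 0% = plate median of test compound wells and 100% = cytotoxic reference compound wells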
BaF3 parental: parental Ba/F3 cell viability inhibition, counter-screen for JAK2V617F inhibitor project, murine pro-B, CellTiter-Glo luminescence. CellTiter-Glo ATP luminescence. 1.1% of 220,000 active. inhibition, % at 5.6 µM;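 active = inhibition above a per-campaign cutoff, the mean inhibition of all tested compounds plus 3 SD, cut at about 27% in these data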;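 note: 0% = DMSO wells and 100% = JAK Inhibitor I control wells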
KLF5 inh: KLF5 expression inhibitors, primary screen, DLD-1 cells, luminescence; 0.23% of 290,000 active; AID 1700, 2009; DLD-1 KLF5 promoter-luciferase reporter; inhibition, % at 5 µM;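 active = inhibition above a per-plate limit of that plate's mean compound inhibition plus 3 SD, cut at about 60% in these data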;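 note: 0% = DMSO wells and 100% = LY294002 at 200 µM; higher means less KLF5 promoter-driven luciferase light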
aSyn 5UTR inh: MLPCN primary screen, SNCA 5' untranslated region. alpha-synuclein 5'UTR reporter, inhibitor activity. inhibition, % (tested at 7.5 µM). 0.82% of 300,000 active; in the data active = inhibition above about 60%;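 note: H4 neuroglioblastoma cells stably carrying SNCA 5'UTR luciferase fusion; 0% = DMSO wells and 100% = positive control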
APP 5UTR inh: inhibitors of APP translation via 5'UTR reporter, primary screen, APP 5'UTR luciferase, SH-SY5Y cells; SH-SY5Y APP 5'UTR-luciferase reporter, luminescence; inhibition, % at 2 µM; 0.82% of 190,000 active;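 active = inhibition above a set limit, derived from the sample mean plus 3 SD, cut at about 45% in these data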
Ba/F3 V617F tox: reduced viability of JAK2V617F-dependent Ba/F3 cells, primary screen, JAK2V617F inhibitor project, cell-based, Ba/F3 EpoR-JAK2V617F, luminescence; ATP luminescence; inhibition, % at 5.6 µM; 1.1% of 220,000 active; AID 1446, 2008;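 active = inhibition above the campaign mean plus 3 SD over all tested compounds, cut at about 24% in these data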;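 note: cytokine-independent growth of Ba/F3 cells driven by EpoR plus mutant JAK2; 0% = DMSO-treated cells and 100% = JAK inhibitor I control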
IEC-6 cytotox cf: cytotoxic compounds in IEC-6 epithelial cells, confirmation, cytotoxicity control, cell-based, luminescence | IEC-6 rat intestinal epithelial viability | AID 1907, 2009 | 63% of 1,900 active | shares compounds with IEC-6 cytotox | inhibition, % at 5 µM;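 note: 0% = vehicle and 100% = reference cytotoxic drug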
Starred values were filed as active, the others as inactive. Cut-off read from the data, not from the text of the source, unless noted: active = inhibition above about 22%; inactive = the rest.

What do the screens show for `CCOC(=O)c1ccc2nc(Nc3nc4ccc(F)cc4s3)sc2c1`?
IEC-6 cytotox: -7; BaF3 parental: 5; KLF5 inh: 49; aSyn 5UTR inh: 13; APP 5UTR inh: 7; Ba/F3 V617F tox: -2

Results for O=c1[nH]cnc(O)c1N=Nc1ccccc1 ?
IEC-6 cytotox: -5; KLF5 inh: -26; aSyn 5UTR inh: -71

How did COc1ccc(NC(=O)Cc2ccc(Cl)c(Cl)c2)cn1 do in these assays?
IEC-6 cytotox: 0; BaF3 parental: 2; KLF5 inh: -16; aSyn 5UTR inh: -22; APP 5UTR inh: -9; Ba/F3 V617F tox: -2

How did COc1ccc(C2C(C(=O)Nc3cc(OC)c(OC)c(OC)c3)c3ccccc3C(=O)N2C)cc1 (stereo unspecified) do in these assays?
IEC-6 cytotox: 59*; BaF3 parental: 61*; KLF5 inh: 39; aSyn 5UTR inh: 98*; APP 5UTR inh: 69*; Ba/F3 V617F tox: 41*; IEC-6 cytotox cf: 60*

What do the screens show for `CCCCNc1ncnc2c1cnn2-c1ccccc1`?
IEC-6 cytotox: 38*; BaF3 parental: 66*; KLF5 inh: -42; aSyn 5UTR inh: -260; APP 5UTR inh: -102; Ba/F3 V617F tox: 64*; IEC-6 cytotox cf: 29*

How did CCOC(=O)c1sc(N)c(C(=O)Nc2ccccc2OC)c1C do in these assays?
IEC-6 cytotox: 38*; BaF3 parental: 36*; KLF5 inh: 12; aSyn 5UTR inh: 30; APP 5UTR inh: 47*; Ba/F3 V617F tox: 40*; IEC-6 cytotox cf: 46*

Results for Cc1ccc(S(=O)(=O)N(C)C)cc1NC(=S)N1CCN(Cc2ccc3c(c2)OCO3)CC1 ?
IEC-6 cytotox: -1; BaF3 parental: 6; KLF5 inh: -4; aSyn 5UTR inh: -29; APP 5UTR inh: -5; Ba/F3 V617F tox: -1

How did COc1ccc(N(CC(=O)Nc2cc(Cl)ccc2C)S(=O)(=O)c2c(C)n[nH]c2C)cc1 do in these assays?
IEC-6 cytotox: 38*; KLF5 inh: 22; aSyn 5UTR inh: 10; IEC-6 cytotox cf: 12

How did COc1ccc(CNC(=O)Cc2ccc(NC(=O)C3=C(C)OCCS3)cc2)cc1 do in these assays?
IEC-6 cytotox: 65*; KLF5 inh: 10; aSyn 5UTR inh: -13; IEC-6 cytotox cf: 43*

How did Cc1[nH]n(-c2ccccc2)c(=O)c1/C=N/NC(=O)c1cccc(F)c1 do in these assays?
IEC-6 cytotox: 22*; KLF5 inh: 61; aSyn 5UTR inh: 58; IEC-6 cytotox cf: 10

Results for CN(C)CCNC(=O)c1cc2c(s1)-c1ccc(Cl)cc1SC2 ?
IEC-6 cytotox: 101*; KLF5 inh: -43; aSyn 5UTR inh: 100*; IEC-6 cytotox cf: 28*

How did O=Nc1c(-c2c(O)[nH]c3cc(Br)ccc23)[nH]c2ccccc12 do in these assays?
IEC-6 cytotox: 23*; KLF5 inh: 4; aSyn 5UTR inh: 77*; IEC-6 cytotox cf: 3

What do the screens show for `CCN(CC)c1ccc(/C=C/c2cccc[n+]2C)c(OC)c1`?
IEC-6 cytotox: 28*; KLF5 inh: 19; aSyn 5UTR inh: inconclusive; IEC-6 cytotox cf: 30*

What do the screens show for `Cc1ccc(C(=O)C(c2ccccc2)N2Cc3ccccc3C2=N)cc1` (stereo unspecified)?
IEC-6 cytotox: -1; BaF3 parental: 7; KLF5 inh: -6; aSyn 5UTR inh: -13; APP 5UTR inh: 13; Ba/F3 V617F tox: 0

What do the screens show for `COc1cc(NC(=O)CSc2nnc(-c3cc(C)on3)o2)cc(OC)c1`?
IEC-6 cytotox: -12; KLF5 inh: -2; aSyn 5UTR inh: -14

How did O=C(O)CSc1cc(NS(=O)(=O)c2ccc(Cl)cc2)c2ccccc2c1O do in these assays?
IEC-6 cytotox: 57*; KLF5 inh: -42; aSyn 5UTR inh: 21; IEC-6 cytotox cf: -3

How did O=C(Nc1ccccn1)c1ccc2nc(-c3ccccc3)c(-c3ccccc3)nc2c1 do in these assays?
IEC-6 cytotox: -2; BaF3 parental: 5; KLF5 inh: -4; aSyn 5UTR inh: -10; APP 5UTR inh: 6; Ba/F3 V617F tox: 1

Results for Cc1ccc(C(=O)N2CCOCC2)cc1S(=O)(=O)N1CCCCC1 ?
IEC-6 cytotox: -7; KLF5 inh: -10; aSyn 5UTR inh: 14

Results for Cc1ccc(F)c(NC(=S)Nc2cccc3ccccc23)c1 ?
IEC-6 cytotox: 65*; KLF5 inh: -80; aSyn 5UTR inh: -2; IEC-6 cytotox cf: -2

How did Cc1ccn2c(=O)nc(SCC(=O)NCCc3ccccc3)nc2c1 do in these assays?
aSyn 5UTR inh: 4

How did O=C(Cc1cccc2ccccc12)Nc1ccc(Br)cc1C(=O)O do in these assays?
IEC-6 cytotox: 25*; KLF5 inh: 9; aSyn 5UTR inh: 18; IEC-6 cytotox cf: 3

Results for O=C(/C=C/c1ccco1)Nc1cccnc1 ?
IEC-6 cytotox: 3; BaF3 parental: 6; KLF5 inh: -27; aSyn 5UTR inh: -122; APP 5UTR inh: -10; Ba/F3 V617F tox: -1

What do the screens show for `CCOC(=O)N1CCN(C(=O)c2ccc3c(c2)sc2nc(-c4ccccc4)cn23)CC1`?
IEC-6 cytotox: 11; BaF3 parental: 7; KLF5 inh: -68; aSyn 5UTR inh: -109; APP 5UTR inh: -82; Ba/F3 V617F tox: 2

Results for O=C(COCc1cc(-c2ccc3c(c2)OCO3)on1)N1CCN(c2ccccc2)CC1 ?
IEC-6 cytotox: 0; KLF5 inh: -10; aSyn 5UTR inh: 4

How did C=CCNc1nc2c(c(=O)n(C)c(=O)n2C)n1CC do in these assays?
IEC-6 cytotox: -3; BaF3 parental: 5; KLF5 inh: 5; aSyn 5UTR inh: 13; APP 5UTR inh: -5; Ba/F3 V617F tox: -4

Results for CC(=O)c1c(C)oc2c1C(=O)c1ccccc1C2=O ?
IEC-6 cytotox: 3; BaF3 parental: 8; KLF5 inh: -12; aSyn 5UTR inh: -62; APP 5UTR inh: 2; Ba/F3 V617F tox: -1

How did Cn1c(=O)[nH]c(=O)c2c1nc(N1CCNCC1)n2CCOc1ccccc1 do in these assays?
IEC-6 cytotox: 11; BaF3 parental: 8; KLF5 inh: 3; aSyn 5UTR inh: 3; APP 5UTR inh: -15; Ba/F3 V617F tox: 1

Results for COc1cc2nc(N(CCCN(C)C)C(=O)c3ccc(S(=O)(=O)N4CCc5ccccc5C4)cc3)sc2cc1OC ?
aSyn 5UTR inh: -11

How did CCCN1CCN(CCCNC(=O)c2ccc3nc(N4CCCCC4)sc3c2)CC1 do in these assays?
IEC-6 cytotox: 0; KLF5 inh: -138; aSyn 5UTR inh: -214

Results for O=S(=O)(Nc1cccc2ncccc12)c1cccs1 ?
IEC-6 cytotox: 100*; BaF3 parental: 3; KLF5 inh: 8; aSyn 5UTR inh: 47; APP 5UTR inh: 43; Ba/F3 V617F tox: -1; IEC-6 cytotox cf: 102*

How did COCCn1c(SC(C)C(=O)Nc2ccc(Cl)cn2)nnc1-c1ccncc1 (stereo unspecified) do in these assays?
IEC-6 cytotox: -2; BaF3 parental: 11; KLF5 inh: -9; aSyn 5UTR inh: 15; APP 5UTR inh: -19; Ba/F3 V617F tox: 7
